Measured values as given in PubChem BioAssay (Tox21).
Inconclusive results are not listed. Entries that show only a call come without a potency. Activity calls are given as the source filed them. The call rests on the fitted dose curve. Non-standard residues stand in square brackets, D forms with d. Residues, ends and D or L forms follow the SMILES beside them. pGlu = O=C1CC[C@@H](C(=O)O)N1

Assay: qHTS assay for small molecule agonists of the p53 signaling pathway (AID 651631); further: nearly all actives have a fitted effect of over 15% in size
Details: HCT-116 p53RE-bla reporter, beta-lactamase FRET ratio, 16 h; series mostly up to 73.3 µM
How it was run: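 Readout was fluorescence from the LiveBLAzer FRET substrate, applied for 2 h at room temperature after 16 h compound exposure at 37 °C. Cells were the p53RE-bla HCT-116 line, with beta-lactamase driven by p53 response elements.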
Potency means the concentration at half of the fitted maximal effect.

Row | Structure (SMILES) | Potency
1 | COc1cc2c(cc1OC)[C@@H](c1ccccc1)CN(C)CC2 | inactive
2 | CCC(Cc1c(I)cc(I)c(O)c1I)C(=O)O (stereo unspecified) | inactive
3 | CC(=O)Oc1cccc(C(=O)O)c1OC(C)=O | inactive
4 | O=C(NNCS(=O)(=O)O)c1ccncc1 | inactive
5 | CO/N=C(\C(=O)N[C@@H]1C(=O)N2C(C(=O)O)=C(CSC(=O)c3ccco3)CS[C@H]12)c1csc(N)n1 | inactive
6 | O=c1[nH]cnc2[nH]cc(CN3CCCCC3)c12 | inactive
7 | CO/N=C(\C(=O)N[C@@H]1C(=O)N2C(C(=O)OCOC(=O)C(C)(C)C)=C(/C=C\c3scnc3C)CS[C@H]12)c1csc(N)n1 | inactive
8 | CCCC(=O)O[C@]1(C(=O)COC(C)=O)CC[C@H]2[C@@H]3C[C@H](F)C4=CC(=O)C=C[C@]4(C)[C@@]3(F)[C@@H](O)C[C@@]21C | inactive
9 | CCCc1ccc(C(=O)O)cc1 | inactive
10 | CC1(C)S[C@@H]2[C@H](NC(=O)C(C(=O)Oc3ccc4c(c3)CCC4)c3ccccc3)C(=O)N2[C@H]1C(=O)O (stereo partly specified) | inactive
11 | CO[C@@]1(NC(=O)C2SC(=C(C(N)=O)C(=O)O)S2)C(=O)N2C(C(=O)O)=C(CSc3nnnn3C)CS[C@@H]21 (stereo partly specified) | inactive
12 | O=C1CCC(=O)N1CO | inactive
13 | C[C@@H](O)[C@H]1C(=O)N2C(C(=O)[O-])=C(SC3Cn4cnc[n+]4C3)[C@H](C)[C@H]12 (stereo partly specified) | inactive
14 | CC(C)[C@@H]1CC[C@@H](C)C[C@H]1OC(=O)c1ccccc1O | inactive
15 | N#Cc1ccc2c(c1)N(CCCN1CCC(O)CC1)c1ccccc1S2 | 26.6 µM (active)
16 | CO[C@H]1C[C@H](O[C@H]2[C@H](C)[C@@H](O[C@@H]3O[C@H](C)C[C@H](N(C)C)[C@H]3OC(C)=O)[C@@H](C)C[C@]3(CO3)C(=O)[C@H](C)[C@@H](OC(C)=O)[C@@H](C)[C@@H](C)OC(=O)[C@@H]2C)O[C@@H](C)[C@@H]1OC(C)=O | inactive
17 | C[C@]12CC[C@@H]3c4ccc(OS(=O)(=O)O)cc4CC[C@H]3[C@@H]1CCC2=O | inactive
18 | Nc1nc2c(c(=O)[nH]1)N(C=O)C(CNc1ccc(C(=O)N[C@@H](CCC(=O)O)C(=O)O)cc1)CN2 (stereo partly specified) | inactive

Row | Structure (SMILES) | Potency
19 | C/C=C(/CC[C@@H](C)[C@H]1CC[C@H]2C3=CC[C@H]4[C@H](C)[C@@H](O)CC[C@]4(C)[C@H]3CC[C@]12C)C(C)C | inactive
20 | OC[C@H]1O[C@@H](n2cnc3c2NC=NC[C@H]3O)C[C@@H]1O | inactive
21 | O=C(O)c1nc(=O)[nH]c(=O)[nH]1 | inactive
22 | C=CCSSSCC=C | 9.44 µM (active)
23 | CS(=O)(=O)Nc1cc2occ(NC=O)c(=O)c2cc1Oc1ccccc1 | inactive
24 | CC(C(=O)O)c1ccc(C2CCCCC2)c2ccccc12 (stereo unspecified) | inactive
25 | CC[C@H](C)[C@H](NC(=O)[C@H](Cc1ccccc1)NC(=O)[C@H](C)NC(=O)[C@H](CC(=O)O)NC(=O)[C@H](CCCCN)NC(=O)[C@H](CO)NC(=O)[C@@H]1CCCN1C(=O)[C@@H]1CCC(=O)N1)C(=O)NCC(=O)N[C@@H](CC(C)C)C(=O)N[C@@H](CCSC)C(N)=O ([pGlu]PSKDAFIGLM-NH2) | inactive
26 | Cc1cccc(C)c1NC(=O)NC1=CCCN1C | inactive
27 | Cn1cc(NC(=O)c2cc(NC(=O)c3cc(NC=O)cn3C)cn2C)cc1C(=O)NCCC(=N)N | inactive
28 | CCCCCCCCCCCCCCCC(=O)O[C@@H]1[C@@H](O)[C@@H](O)[C@@H]([C@H](NC(=O)[C@@H]2C[C@@H](CCC)CN2C)[C@H](C)Cl)O[C@@H]1SC | inactive
29 | Cc1cccc(Nc2ncccc2C(=O)O)c1C | inactive
30 | NCCCNCCCCNC(=O)C(O)NC(=O)CCCCCCN=C(N)N (stereo unspecified) | inactive
31 | CC1(C)C2CC[C@]3(C)[C@H](C(=O)C=C4[C@@H]5C[C@@](C)(C(=O)O)CC[C@]5(C)CC[C@]43C)[C@@]2(C)CC[C@@H]1O[C@H]1O[C@H](C(=O)O)[C@@H](O)[C@H](O)[C@H]1O[C@@H]1O[C@H](C(=O)O)[C@@H](O)[C@H](O)[C@H]1O (stereo partly specified) | inactive
32 | CN1c2c(nc(N)[nH]c2=O)NCC1CNc1ccc(C(=O)NC(CCC(=O)O)C(=O)O)cc1 (stereo unspecified) | inactive
33 | Oc1cc(O)cc(O)c1 | inactive
34 | NC(=O)OCC(O)COc1ccc(Cl)cc1 (stereo unspecified) | inactive
35 | O=C1NC(=O)[C@H]2[C@@H]1[C@@H]1C=C[C@H]2C1 | inactive
36 | CC(C)[C@H](N)C(=O)OCC(CO)OCn1cnc2c(=O)[nH]c(N)nc21 (stereo partly specified) | inactive
